Many of the other results were omitted from the sample, so hits are more common in it than they were.
GPT2 inh: inhibitors of human GPT2 alanine aminotransferase. Recombinant GPT2, coupled pyruvate oxidase/HRP Amplex Red fluorescence. Potency, µM (top dose mostly 57.7 µM), hits mostly inhibitors. 100,000 compounds, 0.25% hits. AID 1671188; active = well fitted inhibition curve with a large enough effect; inconclusive = small, poorly fitted or top-dose-only effect; also: nearly all actives have a fitted effect of over 60% in size
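GPT2 10ng/uL, a-KG 250uM, L-Ala 2mM, HEPES pH7.5 + 0.0001% Tween; 30 min RT. Then Amplex mix (PO/HRP/ThPP), 30 min RT dark, fluorescence. AOA 50uM used as positive control.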
hNpr1 antagonist: human Npr1 receptor antagonism; 76,000 compounds, 1.6% hits; HEK293 hNpr1 GloSensor cGMP, ANP-stimulated luminescence; Potency, µM (series often up to 46.3 µM), hits mostly inhibitors; also: nearly all actives have a fitted effect of over 60% in size
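Compound pre-incubated 30 min at room temperature on GloSensor-loaded HEK293 cells stably carrying hNpr1 and the pGS-40F cGMP biosensor. Stimulation uses hNppA at 0.1 nM final; luminescence is taken at baseline and 20 min post-agonist.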
Npr1 antag conf: hNpr1 antagonism, confirmation assay. Potency, µM (top dose mostly 57.6 µM), usual class: inhibitors. HEK293 hNpr1 cGMP GloSensor luminescence, ANP-stimulated. 1,400 compounds, 76% hits. AID 1347044. shares compounds with hNpr1 antagonist; also: nearly all actives have a fitted effect of over 70% in size
Npr2 selectivity: selectivity test of Npr1 antagonists against human Npr2 | 1,400 compounds, 67% hits | HEK293 hNpr2 GloSensor cGMP luminescence, CNP-stimulated | Potency, µM (titrated, usually from 57.6 µM), actives largely listed as inhibitors | shares compounds with hNpr1 antagonist; also: nearly all actives have a fitted effect of over 70% in size
FLuc inh counter: counter-screen for Npr1 antagonists: firefly luciferase inhibitors; shares compounds with hNpr1 antagonist; purified FLuc enzyme, luminescence, Km substrate; Potency, µM (doses to about 57.6 µM), hits mostly inhibitors; 1,400 compounds, 0.7% hits; active = well fitted inhibition curve with a large enough effect; inconclusive = small, poorly fitted or top-dose-only effect
Target sequence (P08659 whole entry, looked up): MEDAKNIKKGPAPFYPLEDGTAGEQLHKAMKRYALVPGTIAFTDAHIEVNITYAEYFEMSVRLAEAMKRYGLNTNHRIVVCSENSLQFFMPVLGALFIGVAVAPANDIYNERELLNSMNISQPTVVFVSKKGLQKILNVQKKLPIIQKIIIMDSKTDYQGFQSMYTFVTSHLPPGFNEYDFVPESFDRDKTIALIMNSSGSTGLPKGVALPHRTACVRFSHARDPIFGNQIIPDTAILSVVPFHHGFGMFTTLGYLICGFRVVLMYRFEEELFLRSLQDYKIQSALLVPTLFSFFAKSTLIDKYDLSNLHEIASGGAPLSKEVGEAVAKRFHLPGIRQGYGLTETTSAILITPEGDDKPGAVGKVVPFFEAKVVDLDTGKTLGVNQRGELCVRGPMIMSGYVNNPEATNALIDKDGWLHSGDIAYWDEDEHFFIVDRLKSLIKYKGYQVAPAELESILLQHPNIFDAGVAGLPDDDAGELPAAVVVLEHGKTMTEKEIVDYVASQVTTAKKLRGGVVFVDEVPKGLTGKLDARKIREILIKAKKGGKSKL
GloSensor cGMP: control cell line activity, Npr1 antagonist counter-screen; shares compounds with hNpr1 antagonist; HEK293 GloSensor cGMP, SNP-stimulated, luminescence; Potency, µM (titrated, usually from 57.6 µM), actives largely listed as inhibitors; 1,400 compounds, 69% hits; also: nearly all actives have a fitted effect of over 70% in size
Hits are given with their value; i = inactive; ? = inconclusive; nt = no result given; [ ] = remark or other dose. Unless noted, calls follow the shape of the full dose curve.

SMILES	GPT2 inh	hNpr1 antagonist	Npr1 antag conf	Npr2 selectivity	FLuc inh counter	GloSensor cGMP
COc1ncccc1-c1cnc2[nH]cc(CC(=O)NC3CC3)c2c1	i	i	nt	nt	nt	nt
O=C(NCCc1ccccc1)[C@@H]1C[C@H](c2ccc(F)cc2)N([S+](=O)([O-])C2CC2)C1	i	i	nt	nt	nt	nt
Cc1ccc(-n2nc(C)c([C@@H]3C=C[C@@H](NC(=O)NC4CCCCC4)C3)c2C)cc1Cl	i	i	nt	nt	nt	nt
CC1=NS(=O)(=O)N(C)C=C1C(=O)OCc1noc(-c2ccccc2F)n1	i	11µM	19µM	17µM	i	14µM
CC(C)c1noc(-c2cn(C3CCN(C(=O)c4ccc(F)cc4Cl)C3)nn2)n1 (stereo not drawn)	i	?	15.3µM	15.3µM	i	13.7µM
Cc1ccsc1CNC(=O)c1cccc(C#CC(C)(C)O)c1	i	i	nt	nt	nt	nt
COc1ccc(C(=O)Nc2ccc(-c3noc([C@@H]4CCCN4Cc4ccc(Cl)cc4)n3)cn2)cc1	i	?	nt	nt	nt	nt
COc1ccc(C(=O)N2CCCN(c3cc(-c4ccc(Cl)cc4)[nH]n3)CC2)cc1F	?	?	24µM	22µM	i	24µM
Cc1cccc(OCC(=O)c2ccc3c(c2)N(CC(=O)N(C)Cc2ccccc2)C(=O)CO3)c1	i	i	nt	nt	nt	nt
Cc1cc(C)n2nc(C(=O)N3CCN4C(=O)CN(C)C(=O)C4C3)cc2n1 (stereo not drawn)	i[11.5 µM]	i	nt	nt	nt	nt
NC(=O)Cc1c[nH]c2ncc(-c3ccc(Oc4ccccc4)cc3)cc12	i	7.9µM	7.9µM	11µM	i	7.9µM
O=C(NC1CCN(c2cc(-c3ccc(Cl)cc3)[nH]n2)CC1)c1ccc(F)cc1F	i	i	nt	nt	nt	nt
Cc1nc2cccnc2n1CC1CCCN(S(=O)(=O)c2ccc(C(C)C)cc2)C1 (stereo not drawn)	i	?	27.3µM	?	i	24.3µM
CC1(c2ccccc2)N(Cc2ccccc2C#N)C(=O)OC12CCN(Cc1c[nH]c3ccccc13)CC2 (stereo not drawn)	i	?	19µM	19µM	i	i
O=C(c1ccc(-n2ccnc2)cc1)N1CCC(c2[nH]ncc2-c2ccccc2)CC1	i	11µM	22µM	22µM	i	i
CCN(CC)C(=O)N1CC(Oc2cccc(-c3nc(C)no3)c2)C1	i	i	nt	nt	nt	nt
O=C1NCc2ccccc2CC12CCN(Cc1ccccc1Br)C2 (stereo not drawn)	i	nt	nt	nt	nt	nt
O=C(NCc1ccc(F)cc1)C1CCc2sc(C(=O)N3CCCC3)cc2C1 (stereo not drawn)	i	i	nt	nt	nt	nt
CCCN1CCC(N2CCC(C(=O)Nc3cccc(-c4cccc(F)c4)c3)CC2)CC1	i	i	nt	nt	nt	nt
CCC(=O)N1CCc2c(C(=O)NCc3cc(OC)ccc3OC)cccc21	i	i	nt	nt	nt	nt
CCOc1ccccc1CN1CCC(Cc2ccc(C(=O)N3CCOCC3)cc2)CC1	i	i	nt	nt	nt	nt
COCc1nc(-c2ccc(OC3CN(S(=O)(=O)c4ccccc4C)C3)cc2)no1	i	11µM	12µM	19µM	i	15µM
COc1ccc([S+](=O)([O-])N2CCC3(CC2)OCCN(CCc2ccccc2)C3=O)cc1	i	i	nt	nt	nt	nt
COc1ccccc1C(=O)N1CCCN(c2cc(-c3ccc(F)cc3)[nH]n2)CC1	i	i	nt	nt	nt	nt
Cc1ccc(CNC(=O)N2CCC(Oc3ccc(-c4noc(C)n4)cc3)C2)cc1 (stereo not drawn)	i	20µM	?	i	i	i
SMILES	GPT2 inh	hNpr1 antagonist	Npr1 antag conf	Npr2 selectivity	FLuc inh counter	GloSensor cGMP
CC1=NS(=O)(=O)N(Cc2ccccc2)C=C1C(=O)OCc1nc(-c2cccs2)no1	i	i	nt	nt	nt	nt
COc1ccc(C(=O)N2CCN(c3cc(-c4ccc(Cl)cc4)[nH]n3)CC2)cc1OC	i	6.3µM	15µM	19µM	i	14µM
COc1ccc(Cl)cc1C(=O)N1CCCN(c2cc(-c3ccc(C)c(C)c3)[nH]n2)CC1	?	i	nt	nt	nt	nt
Cc1ccc(C(=O)N2CCN(c3cc(-c4ccccc4)[nH]n3)CC2)cc1	i	?	nt	nt	nt	nt
COc1cccc(-c2noc(CC3CCN(C(=O)c4ccc(C)cc4C)CC3)n2)c1	i	11.2µM	10.9µM	10.9µM	i	9.68µM
COc1cccc(CC(=O)N[C@@H](Cc2ccccc2)C(=O)N2CCCOCCNC(=O)CC2)c1	i	i	nt	nt	nt	nt
CN(C)c1cccc(C(=O)N2CCC3(CC2)NC(=O)N(c2cccc(F)c2)N3)c1	i	i	nt	nt	nt	nt
Cc1cccc(CN2CCC3(CC2)COCCN3C(=O)OCc2ccccc2)c1	i	i	nt	nt	nt	nt
COCC(=O)N1CCCC1C(=O)N1CCC(N2Cc3ccccc3C2=O)CC1 (stereo not drawn)	i	nt	nt	nt	nt	nt
CCn1nccc1C(=O)N1CCCC(n2cc(-c3nc(-c4ccccc4)no3)nn2)C1 (stereo not drawn)	i	13µM	nt	nt	nt	nt
Cc1ccnc(NCCNC(=O)C2CCC(=O)N(CC3CCCCC3)C2)c1 (stereo not drawn)	i[11.5 µM]	i	nt	nt	nt	nt
Cc1noc(-c2ccc(OC3CN(C(=O)NCc4ccc(F)cc4)C3)cc2)n1	i	13µM	27µM	?	i	24µM
Cc1ccccc1C(=O)N1CCN(c2cc(-c3ccc(Cl)cc3)[nH]n2)CC1	i	11µM	19µM	24µM	i	17µM
COc1ccc(S(=O)(=O)N2CCC(CC(=O)NCc3ccccc3)C2)cc1 (stereo not drawn)	i	i	nt	nt	nt	nt
COc1ccc(-c2ccnc(N[C@H]3CO[C@H]4[C@@H]3OC[C@H]4OC(=O)Nc3ccc(C(C)=O)cc3)n2)cc1	i	10µM	11µM	15µM	i	9.7µM
Cc1ccc(CNC[C@H]2O[C@H](Cc3cc(-c4ccc(F)cc4)on3)CC[C@@H]2O)cc1	i	i	nt	nt	nt	nt
Cc1ccc(NC(=O)N2CCc3c(C(=O)NCc4ccncc4)cccc32)cc1	i	13µM	nt	nt	nt	nt
O=C1NC2(CCN(C(=O)c3ccc(C(F)(F)F)cc3)C2)Oc2ccccc21 (stereo not drawn)	i	i	nt	nt	nt	nt
O=C(Cc1ccc(F)cc1)N1CCC(C(=O)N2CCC(N3CCCC3=O)CC2)CC1	i	nt	nt	nt	nt	nt
COc1ccc(C(=O)N2CCN(C(=O)c3nnn4c3COC(c3ccc(Cl)cc3)C4)CC2)cc1 (stereo not drawn)	i	i	nt	nt	nt	nt
Cc1ccc(C(=O)N2CCC(Cc3nc(C(C)C)no3)CC2)cc1C	i	?	nt	nt	nt	nt
CN(C)C(=O)c1cc2c(s1)CCC(C(=O)Nc1ccc(F)c(Cl)c1)C2 (stereo not drawn)	i	i	nt	nt	nt	nt
COc1ccc(C2Cn3nnc(C(=O)N4CCN(C(=O)c5ccccc5Cl)CC4)c3CO2)cc1 (stereo not drawn)	i	?	nt	nt	nt	nt
O=C1Nc2ccccc2OCC12CCN(Cc1ccccc1)CC2	i	i	nt	nt	nt	nt
